Here are results for 93 compounds from PubChem BioAssay AID720553 (National Center for Advancing Translational Sciences (NCATS), 2013).

Out of some 340,000 compounds screened, about 3,300 (0.97%) were called active. Many of the other results were omitted from the sample, so actives are more common in it than they were. Unmarked numbers belong to inactive results.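 The calls were made as follows: active = maximum activity change below -70%; inconclusive = maximum activity change from -70% to -50%; inactive = maximum activity change above -50%.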
% is scaled to controls: 0 for no effect and ±100 for the full control effect.

For this experiment, the system named is Potassium voltage-gated channel subfamily H member 2, brain isoform KCNH2 3.1 (human). Briefly: qHTS for Inhibitors of KCHN2 3.1: Mutant qHTS. As to conditions: U2OS KCNH2 3.1, thallium flux FluxOr; hits give low values. Put shortly: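 Thallium flux read-out: FluxOr dye with Red40 quencher in HBSS/HEPES, 45 min at RT. Rate constants from kinetic reads were normalized to positive and negative DMSO controls. Cells: U2OS virally expressing the 3.1 isoform.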
(Quantitative high-throughput screening tests each substance at several concentrations.)
Consider `COCOCCn1cc(CN2CCS(=O)(=O)N(Cc3ccc(-c4ccc(OC)cc4)cc3)C(CC(C)C)C2=O)nn1` (stereo not drawn), for which the activity change is -1.8%.
Next, `CCOC(=O)N1CCN(Cc2nc(N)nc(Nc3ccc(C)cc3)n2)CC1`: -78.5% (active).
Next, `CC(=O)Nc1c(-c2ccc(C)cc2)nc2ccc(Cl)cn12`: 2.86%.
Next, `Cc1ccc(S(=O)(=O)N(C)C)cc1NC(=O)/C=C/c1cccs1`: -14.2%; `C[C@H]1CN([C@@H](C)CO)C(=O)c2cc(-c3ccccc3F)cnc2O[C@H]1CN(C)C(=O)C1CCOCC1`: -1.4%.
With `S=C1SCN(CCN2CCOCC2)CN1Cc1ccccc1`, the activity change was -10.5%.
Under `O=C(Nc1ccc(C(=O)O)cc1)/C(=C/c1ccc([N+](=O)[O-])cc1)NC(=O)c1ccccc1` stands 0.484%; under `C/C(=C\c1ccco1)CN1CCC(N2CCC(C(=O)N3CCOCC3)CC2)CC1`, -81.6% (active); under `O=C(CN1CCSCC1)N/N=C/c1ccc(F)cc1`, 1.88%.
In the case of `CCN(CC(=O)Nc1ccc(NC(C)=O)cc1)C(=O)C1CC(=O)N(c2ccc3c(c2)OCCO3)C1` (stereo not drawn), the activity change was 0.735%.
`C[C@@H]1Cn2cnc(C(=O)Nc3ccc(CNC(=O)OC(C)(C)C)cc3)c2C(=O)N1`: the activity change is -19.4%.
For `O=C(CSc1nnc(-c2cnccn2)n1Cc1ccco1)c1ccc(Cl)c(Cl)c1`, the activity change is -196% (active).
Next, `O=C(O)C(=Cc1ccc([N+](=O)[O-])cc1)CCc1ccccc1`: -2.12%; `COC(=O)C(Cc1c[nH]c2ccccc12)NC(=O)CCNC(=O)c1ccco1` (stereo not drawn): 3.09%; `COCCn1c(SCC(=O)Nc2ccc(F)cc2F)nc2c(c1=O)SCC2`: -5.38%.
Next, `O=C(Oc1ccc(Br)cc1C(=S)N1CCOCC1)c1cccc([N+](=O)[O-])c1`: -8.06%; `O=C1[C@H]2[C@@H](c3ccc(Cl)cc3)N3C(=O)N(c4cccc(F)c4)C(=O)[C@@]3(Cc3ccccc3)[C@H]2C(=O)N1C1CCCCC1`: -11.3%.
Next, `CCOC(=O)N1CCN(CC(=O)Nc2ccc(F)cc2)CC1`: -43.8%; `COCCCN1C(=O)C(CC(=O)NCc2cccs2)CC(C(=O)N2CCOCC2)=C1C` (stereo not drawn): 3.81%; `CCCCC(=O)Nc1ccc(C(=O)Nc2cc(C(F)(F)F)ccc2Cl)cc1`: -83.7% (active).
`CCC1NC(=O)c2cccnc2-n2c1nc1ccc(C)cc1c2=O` (stereo not drawn): the activity change was -12%.
Next, `CN(C)CCN(C(=O)CN1C(=O)c2ccccc2C1=O)c1nc2cc3c(cc2s1)OCCO3`: 4.48%; `CCOC(=O)C(=Cc1ccccc1)C(=O)c1ccccc1`: -13.1%; `CCOc1ccc(C2c3[nH]c4ccccc4c3CCN2Cc2cn(CC)nc2C)cc1` (stereo not drawn): -7.11%.
Under `O=C(c1ccc(OC2CCN(C/C=C/c3ccc(F)cc3)CC2)cc1)N1CCCCC1` stands -73.2% (active).
Next, `Cc1ccc(C)c(NC(=O)c2ccc3nccnc3c2)c1`: 5.85%.
As for `CCc1cc(C(=O)c2ccc(OC)cc2)c(NC(=O)CN2CCN(C)CC2)s1`, the activity change is -103% (active).
Next, `Cc1ccc(S(=O)(=O)N2C[C@]3(O)C[C@@H]4C(=O)N(c5ccccc5)C(=O)[C@@H]4C[C@]3(OC(=O)NC3CC3)C2)cc1`: -5.83%.
As for `CC(=O)c1ccc(NC(=S)N(Cc2ccccc2)C(C)C2CC2)cc1` (stereo not drawn), the activity change was -99.2% (active).
Turning to `CCOC(=O)C1CCN(C(=O)c2ccc3c(=O)n4nc(Nc5ccccc5CC)sc4nc3c2)CC1`, the activity change was -6.19%.
Next, `Cc1ccc([C@H]2C[C@H](O)[C@@H](n3cc(COC(=O)c4ccccc4)nn3)CN2C(=O)C2CCCCC2)cc1`: -7.68%.
`Cc1cc(-c2ccc(C)c(S(=O)(=O)NC(C)Cc3ccco3)c2)on1` (stereo not drawn): the activity change is -6.2%.
Next, `Cc1ccc(C(=O)N2CCCc3ccccc32)c(Cl)c1`: 1.37%; `O=C(C1CCN(C2CCN(Cc3cccc4c3OCO4)CC2)CC1)N1CCOCC1`: 1.54%; `O=C(NC1CCCC1)c1cc(-c2ccccc2)on1`: 4.52%.
`O=C(O)c1c(NC(=O)N2CCCC2)sc2c1CCCC2`: the activity change is -0.215%.
Regarding `Cc1ccc2c(c1)N(S(=O)(=O)c1cc(-c3cc(C)no3)ccc1C)CCO2`, the activity change was -82.2% (active).
Next, `COC(=O)c1cccc(NC(=O)CN2CCC(NC(=O)c3cc(OC)c(OC)c(OC)c3)CC2)c1`: -11.4%.
Under `Cc1nn(-c2ccccc2)c2c1C(=O)NC(=O)C(C)(C)C2` stands -21.5%; under `CC(C)Oc1ccc(/C=N/NC(=O)c2nnn(-c3nonc3N)c2CN(C)C2CCCCC2)cc1`, -81.3% (active); under `CCOC(=O)CSc1nc2c(c(=O)n(Cc3ccccc3Cl)c(=O)n2C)n1C`, -10.8%.
In the case of `CCc1ccc(S(=O)(=O)Nc2cc3c(cc2N2CCCCC2)n(C)c(=O)c(=O)n3C)cc1`, the activity change was -8.37%.
Under `O=C(COc1ccc(Br)cc1)OCC(=O)c1ccc[nH]1` stands -1.12%; under `Cc1noc(C)c1COc1cccc(C(=O)Nc2cccnc2)c1`, 5.81%; under `O=C(Nc1cccc(NC(=O)c2ccccc2[N+](=O)[O-])c1)c1ccccc1Cl`, -165% (active).
Next, `COC(=O)[C@@H](Cc1ccccc1)NC(=O)NCCc1ccccc1`: -9.89%.
Take `Cc1ccc(S(=O)(=O)/N=C2\C=C(NS(=O)(=O)c3ccc(C)cc3)C(=O)c3ccccc32)cc1`: the activity change was 17.4%.
Turning to `C=CCn1c(C23CC4CC(CC(C4)C2)C3)n[nH]c1=S`, the activity change was -5.08%.
Next, `CN(C)C1=NC[C@H](Cc2ccccc2)N1CCc1ccc(F)cc1`: -104% (active).
Under `O=c1[nH]c(CN2CCOCC2)nc2scc(-c3ccccc3)c12` stands 0.718%; under `C=CCn1nc(C(=O)OCC)cc1-c1sc(NC(=O)c2ccccc2)nc1C`, 21.3%.
For `COc1ccccc1C(c1nnnn1C(C)(C)C)N1CCN(Cc2ccccc2)CC1` (stereo not drawn), the activity change is 5%.
Under `CCOC(=O)C(C(=O)c1ccccc1)C(c1ccccc1)c1nccc2ccccc12` (stereo not drawn) stands -15.2%; under `CCN(CC)C(=O)C1=C(C)N(Cc2ccc(F)cc2)C(=O)C(CC(=O)NC2CCCC2)C1` (stereo not drawn), -23.9%.
As to `CCCn1c(C(Cc2ccccc2)NC(=O)COC)nc2ccccc21` (stereo not drawn), the activity change is -1.15%.
With `O=C(CCN1CCN(C/C=C/c2ccccc2)CC1)Nc1ccccc1Cl`, the activity change is -111% (active).
Under `CC1(c2cccc(N)c2)OCCO1` stands -12.6%; under `O=C(Nc1ccccc1-c1ccccc1)c1cccs1`, 3.41%.
As for `CCOc1cc(/C=N/Nc2cc(C)nc3ccc(C)cc23)ccc1O`, the activity change is -2.46%.
Next, `CCOc1ccc(CCNC(=O)COC(=O)c2ccc(C)c(S(=O)(=O)N3CCOCC3)c2)cc1OCC`: 11.9%; `C[N+]1(CC(O)COc2ccccc2)CCN(C(=O)c2ccc([N+](=O)[O-])cc2)CC1` (stereo not drawn): -11.2%; `COc1ccc(-c2c(C#N)cnc(C)c2C)c(O)c1OC`: 1.89%.
Next, `COc1ccc(C(CNC(=O)CSc2ccccc2)N2CCOCC2)cc1` (stereo not drawn): 1.87%; `O=C(OCc1ccccc1)N1CCC2CC1c1ccc(-c3ccc4c(c3)OCO4)cc12` (stereo not drawn): 6.28%.
Next, `Cc1ccc(COc2ccc(/C=N/NC(=O)CN3CCCCC3)cc2)cc1`: -108% (active); `COc1cc(C2C(C#N)=C(N)Oc3n[nH]c(-c4ccccn4)c32)cc(OC)c1OC` (stereo not drawn): -3.63%; `C[C@@H]1CN([C@H](C)CO)C(=O)CCCn2cc(nn2)CO[C@H]1CN(C)S(C)(=O)=O`: 21.6%.
For `O=C(CCc1ccccc1)Nc1ccnn1C1CCN(Cc2ccc(OCCO)cc2)CC1`, the activity change is -97.2% (active).
Next, `CSc1ncnc2c1ncn2CCCNCC1CCCCC1`: -15.7%.
`CCOC(=O)N1CCN(CCC(=O)Nc2ccccc2)CC1`: the activity change was 12.9%.
Under `Nc1cccc(OCCCCCOc2cccc(N)c2)c1` stands -1.75%; under `Cc1[nH]c2ccccc2c1CCN(Cc1cccs1)C(=S)NC(C)(C)C`, -70.5% (active).
For `O=C(O)C1CCCN1c1nc(Cl)ccc1[N+](=O)[O-]` (stereo not drawn), the activity change is -2.11%.
Under `COc1cccc(/C=C2\SC(=S)N(CCCC(=O)N3CCOCC3)C2=O)c1` stands -1.71%; under `Cc1cc(-c2ccc(C)c(S(=O)(=O)Nc3ccc(S(N)(=O)=O)cc3)c2)on1`, 6.07%.
Under `Cc1cccnc1NC(=O)CSc1nnc(COc2ccc(C(C)C)cc2)n1C` stands 13.2%.
Under `COc1ccc(C2=NS(=O)(=O)N(C)C(C(=O)NC(C)c3ccccc3)=C2)cc1` (stereo not drawn) stands -85% (active); under `CN1OC[C@@H]2CN(C(=O)c3ccc(-c4ccccc4)cc3)[C@H](c3ccc(-c4cccc(F)c4)cc3)C[C@@H]21`, -5.34%; under `O=C(COC(=O)c1ccc(F)cc1)Nc1ccc2c(c1)OCO2`, -1.18%.
With `CC1CN(C(=O)CCC(=O)NC2CCN(Cc3ccccc3)CC2)c2ccccc2O1` (stereo not drawn), the activity change is -0.725%.
Under `CC(C)=CCCC(C)CN1CCC(n2nccc2NC(=O)c2ccccc2)CC1` (stereo not drawn) stands -34.5%.
Under `COc1cc(C2C(C(=O)Nc3ccccc3OC)=C(C)Nc3ncnn32)ccc1O` (stereo not drawn) stands -70.3% (active).
Consider `CC1(C)CN(Cc2cccnc2)C(=O)[C@H]1CC(=O)Nc1ccc(Br)cc1`, for which the activity change was -12%.
As to `Cc1ccc(NC(=O)COC(=O)CN2CCSC2=O)cc1F`, the activity change was -8.22%.
Under `CCCCN1CC(C)(C)[C@H](CC(=O)Nc2ccc(Br)cc2)C1=O` stands 5.46%; under `C#CCOCCOCCOCCNc1nc(N2CCN(C(=O)C(Cc3ccc(O)cc3)n3cc(C(N)CC(C)C)nn3)CC2)nc(N2CCN(C(=O)C(Cc3ccc(O)cc3)n3cc(C(N)C(C)CC)nn3)CC2)n1` (stereo not drawn), -9.18%; under `COc1ccc2c(CN3CCN(S(=O)(=O)c4cccs4)CC3)cc(=O)oc2c1`, -11.7%.
Regarding `CN(C)/C=C(/C(=O)c1ccccc1)S(=O)(=O)c1ccc(Cl)cc1`, the activity change was 7.64%.
On to `CCn1c(CN2C(=O)CSc3ccccc32)n[nH]c1=S`, for which the activity change is -86.9% (active).
Next, `COc1ccccc1NC(=O)CCN1CCN(c2ccc(Cl)cc2)CC1`: -5.85%.
As to `COCCCNC(=O)COc1cc(C)c(Cl)c(C)c1`, the activity change is 30.5%.
As to `COc1ccc(NC(=O)CCCOc2ccc(C(C)=O)cc2)cc1S(=O)(=O)N1CCCCC1`, the activity change was 6.94%.
Turning to `Cc1ccc(Oc2ccc3c(c2)C(=O)N(c2cccc4cccnc24)C3=O)cc1`, the activity change was -1.2%.
